Source: PubChem BioAssay (National Center for Advancing Translational Sciences (NCATS))
HT1080NT lethal: kills 2HG-producing HT-1080-NT fibrosarcoma cells. HT-1080-NT fibrosarcoma viability, CellTiter-Glo ATP luminescence, 48 h. Potency, µM (top dose mostly 46.1 µM), for the others: at the highest dose activity, negative = less viability, most hits filed as cytotoxic. hit rate 1.6% among 360,000. AID 686970;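 note: NT is the 2HG producing partner of a matched IDH1 knockdown line; potency is the fitted concentration of half-maximal effect; 0% = DMSO-treated cells and -100% = media-only wells without cells; nearly all actives have a fitted effect of over 55% in size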
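Viability of the 2HG-overproducing fibrosarcoma line after 48 hours of compound exposure at 37 degrees C was determined by luminescence with CellTiter-Glo, and concentration-effect curves were then fitted and categorized.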
TDP1 cell noCPT: qHTS for Inhibitors of human tyrosyl-DNA phosphodiesterase 1 (TDP1): qHTS in cells in absence of CPT | DT40 Tdp1-/- hTDP1 cells, no CPT, ATP luminescence, 48 h | hit rate 15% among 420,000 | AID 686978, 2013 | Potency, µM (top dose mostly 46.2 µM), without a hit: at the highest dose activity change, negative = growth inhibition, usual class: inhibitors; note: potency is the fitted concentration of half-maximal effect; nearly all actives have a fitted effect of over 55% in size
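Cells were dispensed at 400 per well, compounds added by pin tool, plates incubated ≥48 hr at 37 °C, then CellTiter-Glo added for 30 min at room temperature before luminescence reading. Line: DT40 Tdp1-/- complemented with hTDP1; camptothecin omitted.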
TDP1 cell CPT: DT40-hTDP1 cell growth loss with CPT. chicken DT40 Tdp1-/-;hTDP1 cells + 20 nM CPT, ATP luminescence, 48 h. hit rate 12% among 420,000. Potency, µM (top dose mostly 46.2 µM), for the others: at the top dose activity change, negative = growth inhibition, actives largely listed as inhibitors; note: potency is the fitted concentration of half-maximal effect; nearly all actives have a fitted effect of over 55% in size
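Chicken DT40 Tdp1-/- cells stably complemented with human TDP1 were seeded at 400 cells/well in medium containing 20 nM camptothecin, exposed to pin-transferred compounds, and grown at 37 °C for at least 48 hr. Viability was read as ATP luminescence.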
IL1B secr inh: inflammasome signaling inhibition, IL-1 beta readout. activity change, % at 57.5 µM. THP-1 LPS/ATP IL-1B secretion, AlphaLISA, 16 h; stronger effect = lower value. hit rate 4.7% among 360,000; in the data active = activity change below about -50%; inconclusive = mostly about -30% to -49%
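THP-1 cells pretreated 1 hr with compounds (up to 57.5 uM final), then stimulated with LPS (250 ng/mL final) plus ATP (1.25 mM final); secreted IL-1B measured by AlphaLISA after 16 hr, decreased signal indicating inhibition.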
HT1080 IDH1KD tx: kills HT-1080 cells with IDH1 knockdown; HT-1080 IDH1 knockdown viability, ATP luminescence, 48 h; Potency, µM (highest dose often 46.1 µM), for the others: at the highest dose activity, negative = toxicity, actives largely listed as cytotoxic; hit rate 2% among 360,000; AID 686971;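 note: potency is the fitted concentration of half-maximal effect; 0% = DMSO wells and -100% = cell-free medium wells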
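Viability of IDH1-knockdown HT-1080 fibrosarcoma cells was assessed by CellTiter-Glo after 48 h at 37 °C with titrated compound; concentration-effect curves were classified by fit quality and response size.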
Active calls of the source: *; ? = inconclusive; / = not tested or not shown; [ ] = remark or other dose. Sampled rows, rich in hits. Any-hit rate of the full collection: about 19%. Unless noted, calls come from the whole dose curve; as a rule, active = well fitted curve in the direction sought with a large enough effect; inconclusive = small, poorly fitted or top-dose-only effect, or another doubt; inactive = no such curve, though single readings can be large; an effect the other way counts as inactive or inconclusive. Unless noted, % is set by controls: 0 for no effect and ±100 for the full control effect.

SMILES	HT1080NT lethal	TDP1 cell noCPT	TDP1 cell CPT	IL1B secr inh	HT1080 IDH1KD tx
N#CCSc1nc2c(sc(=S)n2Cc2ccco2)c(=O)n1-c1ccc(F)cc1	?	?	?	-53*	?
COC(=O)[C@H](C)N(Cc1ccc(Cl)c(Cl)c1)S(=O)(=O)CCN1CCN(c2ccccc2)CC1	0%	18µM*	?	-2	1%
CCOc1ccc(-c2nc(N)ncc2-c2ccc(OC)cc2)c(O)c1	-8%	?	?	-8	1%
COc1ccc(OC)c(-c2cc(C(=O)Nc3c(C)nn(Cc4ccccc4)c3C)no2)c1	-27%	23µM*	18µM*	?	?
CC(C)(C)OC(=O)N1CCC(c2c(C(=O)NC3CC3)cnn2-c2ccc(Cl)cc2)CC1	5%	-16%	?	16	-4%
C=CCn1c(SCC(=O)N(CCO)CCO)nc2sc3c(c2c1=O)CCC3	0%	12%	-2%	-11	-1%
O=Nc1c(O)[nH]c2c(F)cccc12	-6%	-2%	1%	4	-6%
Cc1ccccc1C(=O)Nc1ccc(Cl)cn1	3%	21µM*	16µM*	-1	2%
C[C@@H]1CN(Cc2ccc3c(c2)CN(Cc2nc(-c4ccccc4)cs2)CCO3)C[C@H](C)O1	/	23µM*	-7%[9.04 µM]	/	/
C[C@H](CO)N1C[C@H](C)[C@H](CN(C)C(=O)Nc2cccc(F)c2)Oc2cc(C#CC3(O)CCCC3)ccc2S1(=O)=O	5%	4%	2%	7	-1%
Cc1ccc(F)cc1NC(=O)CSCc1nc2sc(C)c(C)c2c(=O)[nH]1	-1%	?	?	-6	1%
CCC1C(=O)NCCN1Cc1ccc2c(c1)CN(Cc1cc(OC)c3c(c1)OCO3)CCO2 (stereo unspecified)	/	?	-9%[9.04 µM]	/	/
CCCN(CCC)c1nc2ccccc2nc1C(C#N)C(=O)OC(C)COC (stereo unspecified)	-18%	23µM*	23µM*	-51*	-3%
COc1ccccc1N1CCN(Cc2cc(=O)oc3cc(C)cc(C)c23)CC1	1%	?	?	28	17%
COc1ccccc1NC(=O)/C=C/c1ccc2c(c1)OCO2	?	?	16µM*	6	-15%
COc1cc(C2C(C#N)=C(N)OC3=C2C(=O)CC(C)(C)C3)cc2c1OCO2 (stereo unspecified)	-9%	-12%	-3%	-17	-13%
O=c1oc2ccccc2c2c1ccc1ccccc12	3%	?	?	33	5%
NS(=O)(=O)c1cccc(NC(=O)C(Cc2ccccc2)NC(=O)c2ccccc2)c1 (stereo unspecified)	-5%	-7%	30%	-5	-1%
CC(C)C[C@@H]1O[C@H](CCc2ccccc2)CC2=C1C(=O)OC(C)(C)O2	?	?	?	0	23µM*
CCOc1ccc(C(=O)COC(=O)Cc2n[nH]c(=O)c3ccccc23)cc1	6.5µM*	0.73µM*	0.92µM*	38	5.2µM*
COc1ccc(-c2nc(C(N)=O)c3[nH]c(=O)n(-c4cccc(C)c4)c3n2)c(OC)c1	-12%	23µM*	?	-9	-10%
CCOc1ccc(NC(=O)c2c(OC)cccc2OC)cc1	-11%	-3%	-2%	42	-3%
CCOc1cc(C(=S)N2CCC(O)CC2)ccc1OS(=O)(=O)c1ccc(Br)cc1	?	18µM*	?	-82*	-3%
COc1ccc(Cl)cc1C(=O)NCc1nnnn1-c1ccccc1	/	-9%	-6%	/	/
CC1(C)COC2(OC1)C(=O)Nc1ccccc12	1%	-11%	2%	14	1%
SMILES	HT1080NT lethal	TDP1 cell noCPT	TDP1 cell CPT	IL1B secr inh	HT1080 IDH1KD tx
O=C(NC(c1ccc(Cl)cc1)c1cnccn1)C1CCN(Cc2cccc(C(F)(F)F)c2)CC1 (stereo unspecified)	?	8.2µM*	12µM*	/	?
Cc1[nH]n(-c2ccccc2)c(=O)c1C(=O)c1ccc(Cl)cc1	?	?	?	77	-29%
Cc1ccc2c(c1)C(=O)C(=O)N2CCCOc1ccccc1	-2%	2.1µM*	1µM*	0	-11%
O=C(CCl)Nc1ccccc1Sc1ccc(Cl)cc1	?	?	21µM*	-100*	?
CSCCC(NC(=O)c1ccccc1)C(=O)OCC(=O)NCc1ccco1 (stereo unspecified)	1%	3%	-8%	2	1%
O=C(Cn1ccn(-c2ccc(F)c(F)c2)c(=O)c1=O)Nc1ccccc1F	/	-2%	0%	/	/
COc1ccc(OCC(CO)N2CCN(c3ccccc3)CC2)cc1 (stereo unspecified)	9%	-10%	5%	-4	8%
COc1ccccc1CN1CCOc2ccc(C(C)(O)CN(C)C)cc2C1 (stereo unspecified)	/	2%	0%	/	/
CC(C)[C@@H]1Cc2[nH]c(=S)[nH]c(=O)c2[C@H](CCc2ccccc2)O1	-4%	?	?	21	-10%
COc1ccc(S(=O)(=O)Nc2ccccn2)cc1	5%	4%	5%	6	15%
O=C1c2ccccc2C(=O)N1CCc1c[nH]c2ccc(O)cc12	22%	?	-28%	-6	12%
Cc1cccc(-c2nc(C#N)c(N3CCCCCC3)o2)c1	0%	?	29µM*	-57*	0%
O=C(c1ccc(F)cc1)N1CCC(C(=O)N2CCN(Cc3ccc4c(c3)OCO4)CC2)CC1	0%	-2%	2%	-5	-5%
CC(C)(C)C1CCC2(CC1)C(C#N)=C(SCC(=O)NC1CCCCC1)NC(=O)C2C#N (stereo unspecified)	?	16µM*	21µM*	-25	7%[9.24 µM]
CC1=CN2C(=N)/C(=C/c3ccc([N+](=O)[O-])o3)C(=O)N=C2S1	?	1.3µM*	0.65µM*	-104*	?
O=C(O)COc1ccc(/C=N/NC(=O)/C(=C/C=C/c2ccccc2)NC(=O)c2ccccc2)cc1	-15%	17%	-8%	-8	1%
Cc1noc(NS(=O)(=O)c2ccc(NS(=O)(=O)c3ccc(Cl)cc3)cc2)c1C	-1%	-8%	0%	12	0%
Cc1ccc(S(=O)(=O)N2CCC(C(=O)NCCN3CCOCC3)CC2)cc1	-2%	-8%	-1%	-3	0%
Cc1ccc(Oc2nnc(-c3cccs3)c3ccccc23)cc1	21%	18µM*	?	18	28%
CCOC(=O)/C=c1\s/c(=C\c2ccccc2C)c(=O)n1CC(=O)NCc1ccc2c(c1)OCO2	?	?	?	16	?
COc1ccc(O)c(CN2CCC3(CC2)c2ccccc2[C@@H](NC(=O)c2cccc(F)c2)[C@@H]3OC)c1	/	16µM*	-6%[9.04 µM]	/	/
